Screening data from PubChem BioAssay.
Menin MLL FP FL = menin-MLL binding inhibition, fluorescein peptide; Fluorescence polarization, fluorescein-MLL peptide displacement from menin; 290,000 tested, under 10 active; FP activity change, % at 61.4 µM; active = well fitted curve in the direction sought with a large enough effect in the polarisation, not every such curve was filed as active; inconclusive = small, poorly fitted or top-dose-only effect, or effect the other way, or a change in a side signal; inactive = no such curve, though single readings can be large or run the other way; the % refers to the polarisation; also: % of control where 0% means no effect
Menin-MLL TR inh = displaces Texas Red mutant MLL peptide from human menin; AID 1768; 0.23% of 270,000 active; Potency, µM (highest dose often 61.6 µM), without a hit: at the top dose FP activity change, negative = inhibition, most hits filed as inhibitors; Menin + Texas Red MLL mutant peptide, fluorescence polarization; active = well fitted inhibition curve with a large enough effect in the polarisation, with a control signal flat, not every such curve was filed as active; inconclusive = small, poorly fitted or top-dose-only effect, or effect the other way, or a change in a side signal; inactive = no such curve, though single readings can be large or run the other way; the % refers to the polarisation; also: potency is read from the fitted curve at half-maximal effect; % of control where 0% means no effect
Target sequence (O00255 whole entry, looked up): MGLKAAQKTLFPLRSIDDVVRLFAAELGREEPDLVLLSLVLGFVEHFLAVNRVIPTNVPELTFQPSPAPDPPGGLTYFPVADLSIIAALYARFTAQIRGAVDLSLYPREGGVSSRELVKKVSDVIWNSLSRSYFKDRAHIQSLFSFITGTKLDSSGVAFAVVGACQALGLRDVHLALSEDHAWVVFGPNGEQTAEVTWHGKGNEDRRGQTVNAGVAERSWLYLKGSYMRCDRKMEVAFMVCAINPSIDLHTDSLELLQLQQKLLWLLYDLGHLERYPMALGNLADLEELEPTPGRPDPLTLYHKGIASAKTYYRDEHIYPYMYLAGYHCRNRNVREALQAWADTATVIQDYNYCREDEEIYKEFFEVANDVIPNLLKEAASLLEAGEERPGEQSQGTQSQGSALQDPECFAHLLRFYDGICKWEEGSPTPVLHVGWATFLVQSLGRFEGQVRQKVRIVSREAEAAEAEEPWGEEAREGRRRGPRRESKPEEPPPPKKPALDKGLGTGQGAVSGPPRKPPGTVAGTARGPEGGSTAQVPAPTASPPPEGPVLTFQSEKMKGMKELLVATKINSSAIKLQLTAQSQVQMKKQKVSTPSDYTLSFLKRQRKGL
ClpP mod = qHTS Assay for Activators of ClpP; ATP-dependent Clp protease proteolytic subunit (Bacillus subtilis (strain 168)), P80244; purified B. subtilis ClpP, FRET peptide cleavage, 20 min; Potency, µM (doses to about 57.5 µM), without a hit: top-dose activity change, negative = active; 1.9% of 340,000 active; AID 651965, 2013; active = well fitted falling curve with a large enough effect; inconclusive = small, poorly fitted or top-dose-only effect; inactive = no such curve, though single readings can be large or run the other way; also: potency is read from the fitted curve at half-maximal effect; the source files actives as falling curves though it sought activators and does not explain the sign; nearly all actives have a fitted effect of over 65% in size
Target sequence (P80244 whole entry, looked up): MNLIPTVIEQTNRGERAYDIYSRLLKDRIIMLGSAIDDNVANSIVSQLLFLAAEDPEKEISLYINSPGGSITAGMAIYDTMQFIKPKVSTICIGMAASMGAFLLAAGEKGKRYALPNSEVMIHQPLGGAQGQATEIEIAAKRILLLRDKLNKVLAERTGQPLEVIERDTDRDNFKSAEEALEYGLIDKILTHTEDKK
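Purified B. subtilis ClpP, 10 microg/mL final in Tris/HCl pH8 with KCl, BSA, glycerol and Tween-20, cleaved an Abz/nitrotyrosine-quenched decapeptide. Fluorescence (ex 320, em 430) was read at 0 and 20 min at room temperature. Delta was normalized to 5.8 microM ADEP and DMSO/no-enzyme controls.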
MLL CXXC-DNA inh = MLL CXXC-DNA interaction inhibition; MLL-CXXC / FITC-HOXA9 DNA fluorescence polarization; Potency, µM (titrated, usually from 115 µM), for the others: at the highest dose activity change, negative = inhibition, hits mostly inhibitors; 0.037% of 290,000 active; active = well fitted inhibition curve with a large enough effect in the polarisation, with a control signal flat, not every such curve was filed as active; inconclusive = small, poorly fitted or top-dose-only effect, or effect the other way, or a change in a side signal; inactive = no such curve, though single readings can be large or run the other way; the % refers to the polarisation; also: potency is read from the fitted curve at half-maximal effect
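Fluorescence polarization: 7 uM MLL-CXXC (stock) preincubated 5 min with compounds, then 50 nM fluorescein-HOX-A9 DNA (stock) added; 30 min ambient. Buffer 50 mM Tris-HCl pH 7.5, 50 mM NaCl, 1 mM DTT, 0.05% BSA.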
PINK1 modulator = changes PINK1 expression | 0.2% of 410,000 active | Potency, µM (doses to about 76.6 µM), for the others: top-dose activation (PINK1 increase), most hits filed as activators | PINK1 immunofluorescence, high-content cytometry, 24 h; active = well fitted activation curve with a large enough effect; inconclusive = small, poorly fitted or top-dose-only effect; cell line not stated here; also: potency is read from the fitted curve at half-maximal effect; % of control where 0% means no effect; nearly all actives have a fitted effect of over 65% in size
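Compound titrations (5 concentrations, 24 h) on a stable cell line; DMSO and CCCP controls. Endpoint: fixed-cell PINK1 immunofluorescence with mitochondrial, cell and nuclear markers, scanned by microplate cytometer.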
Epigenetic derep = epigenetic control regulation, reporter derepression; murine LDR cells, GFP reporter derepression, 30 h; Potency, µM (titrated, usually from 53.9 µM), for the others: at the top dose GFP activation, most hits filed as activators; 0.2% of 280,000 active; active = well fitted activation curve with a large enough effect; inconclusive = small, poorly fitted or top-dose-only effect; also: potency is read from the fitted curve at half-maximal effect; % of control where 0% means no effect; nearly all actives have a fitted effect of over 60% in size
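GFP-positive cell count by laser-scanning cytometry (objects 20–120 um) after 30 h, 37 C compound exposure of murine LDR cells; reporter is CMV-GFP integrated at a silenced locus, inducible by HDAC or DNMT inhibitors.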
An asterisk follows results filed as active; ? = inconclusive; nt = not tested or not shown; [ ] = remark or other dose. Hits are enriched below; roughly 1.9% of the tested compounds scored in any of these assays.

SMILES	Menin MLL FP FL	Menin-MLL TR inh	ClpP mod	MLL CXXC-DNA inh	PINK1 modulator	Epigenetic derep
COc1ccc(-c2nc(C#N)c(N3CCN(c4cccc(Cl)c4)CC3)o2)cc1OC	0.0	7.0%	28.2µM*	5.6%	nt	-1.0%
COc1cc(/C=N/NC(=O)CCN2CCN(C)CC2)cc2c1OCO2	nt	nt	15.8µM*	-8.0%	-0.7%	nt
Cc1ccc(-n2nc(CO)c(C(=O)NCCCc3ccccc3)n2)cc1	nt	nt	22.4µM*	nt	-0.7%	4.6%
COc1cc(/C=N/c2oc(-c3ccccc3)cc2C#N)ccc1O	14.6	35.8%	3.55µM*	74.5%	-1.8%	0.7%
O=C(CNC(=O)c1cc2c(n(-c3ccccc3)c1=O)CCCC2=O)c1ccccc1	nt	nt	28.2µM*	-9.9%	-3.0%	nt
Cc1cccc(OCC(=O)Nc2cc(C)c(O)c(-c3nc4ccccc4o3)c2)c1	nt	nt	0.7%	nt	1.0%	nt
COc1ccc2ccccc2c1/C=N/n1cnnc1	-2.3	-7.6%	-9.6%	0.7%	1.4%	nt
OCCCc1cn(Cc2ccccc2)c2ccccc12	-0.6	-6.7%	17.8µM*	1.6%	8.1%	nt
COc1cccc(Cc2nc3ccccc3nc2SCC(=O)Nc2cccc(C)c2)c1	nt	nt	-2.3%	nt	9.0%	?
CC[N+](C)(C)CCN(Cc1ccc(Cl)cc1)c1ccccn1	1.4	0.6%	28.2µM*	3.3%	0.2%	0.1%
COc1ccc(OCCN(C)CC(=O)Nc2c(C)cccc2C)cc1	0.2	?	20µM*	32.3%	0.3%	nt
COCCNc1nc(NCCOc2ccccc2Cl)c2sc(-c3ccccc3)cc2n1	nt	nt	-26.8%	nt	25.6%	nt
CCOc1ccc2noc3c2c1C(=O)c1ccccc1-3	?	8.91µM*	-0.2%	?	-1.8%	-0.9%
CN(CCc1ccccn1)C(=O)Nc1ccc(C(C)(C)C)cc1	2.7	nt	28.2µM*	-3.1%	0.8%	-1.3%
CCOC(=O)c1nn(-c2ccccc2)c(=O)cc1OCC(=O)Nc1cccc(OC)c1	nt	nt	2.9%	nt	-0.5%	nt
Cn1c(=O)c2c(ncn2CC(=O)N2CCOCC2)n(C)c1=O	0.7	-6.0%	31.6µM*	-3.6%	-1.7%	0.0%
N#C/C(=C/c1ccc(N2CCOCC2)o1)C(=O)NC1CCCCC1	?	3.2%	-0.6%	?	2.7%	0.8%
COC(=O)CSCc1nc2ccccc2[nH]c1=O	8.4	-0.4%	?	25.3%	0.6%	25.1µM*
COc1cc(NC(=O)c2cc(Cl)ccc2Cl)ccc1NC(=O)c1cc2ccccc2o1	nt	nt	28.2µM*	nt	5.9%	?
Cc1ccc(-n2nc(CO)c(C(=O)NCCO)n2)cc1	nt	nt	8.91µM*	nt	-0.7%	-2.7%
CC1(C)C(=O)OC(C(=O)c2ccc(C(C)(C)C)cc2)C(C)(C)C1=O (configuration not stated)	1.8	-1.7%	31.6µM*	0.2%	0.8%	-0.6%
CCOC(=O)c1ccccc1NC(=O)CCc1nc(-c2ccc(C)cc2)no1	nt	nt	?	nt	0.2%	4.1%
COc1ccc(C2C(C#N)=C(SCC(=O)Nc3ccc(C)cc3)NC3=C2C(=O)CC(C)(C)C3)cc1 (configuration not stated)	0.9	-17.0%	22.4µM*	-0.5%	3.8%	-1.0%
Cc1ccc(S(=O)(=O)c2c(N)n(Cc3ccco3)c3nc4ccccc4nc23)cc1C	?	nt	11.2µM*	4.4%	-4.9%[38.3 µM]	-8.3%
O=c1cc(/C=C/c2ccccc2)oc2c1ccc1ccccc12	2.0	14.9%	28.2µM*	15.8%	16.1%	-3.2%
SMILES	Menin MLL FP FL	Menin-MLL TR inh	ClpP mod	MLL CXXC-DNA inh	PINK1 modulator	Epigenetic derep
CC(C)=CC(=O)Nc1ccccc1C(N)=O	-2.1	-1.4%	-2.3%	-4.3%	-2.0%[38.3 µM]	-1.5%
CCOc1ccc2[nH]c3c(=O)n(CCc4ccc(OC)cc4)cnc3c2c1	-3.4	-3.3%	nt	20.4%	8.1%	25.1µM*
O=C(Nc1cccc(OCc2cc(=O)n3c4c(sc3n2)CCCC4)c1)c1ccc(F)cc1	nt	nt	?	nt	17.4%	25.1µM*
CCOC(=O)Cc1c(C)c2c(C)nn(-c3ccccc3)c2oc1=O	-0.1	-12.2%	35.5µM*	-4.1%	11.2%	0.0%
CCn1c(-c2cccc(OC)c2)nc2cc(NC(C)=O)cc(C(=O)N3CCCC(C(C)=O)C3)c21 (configuration not stated)	nt	nt	nt	nt	0.1%	nt
CCOC(=O)Cc1cc(C(=O)Nc2ccc(Br)cc2)sc1-c1ccc(C)cc1	nt	nt	22.4µM*	nt	1.0%	-1.0%
O=C(Nc1ccc(F)cc1)N1CCOCC1	-3.4	-0.4%	-0.2%	4.5%	nt	-1.0%
N#Cc1nc(-c2ccccc2Cl)oc1N1CCN(C(=O)c2ccco2)CC1	0.3	?	3.1%	3.1%	0.9%	nt
Cc1c(CC(=O)NCCc2ccccc2F)c(=O)oc2c(C)c3occ(C(C)(C)C)c3cc12	nt	nt	?	nt	0.7%	-1.8%
Cc1cccc(C)c1-n1ncc(C(=O)NCCCN2CCC(C)CC2)c1C1CCN(C(=O)OC(C)(C)C)CC1	nt	nt	1.7%	nt	1.7%	0.0%
CCOc1ccc2ccccc2c1C1NC(=S)N(C)C(C)=C1C(=O)OC (configuration not stated)	1.5	-5.1%	8.91µM*	1.1%	1.4%	-5.8%
C(=C\c1cc(/C=C/c2ccccc2)ncn1)/c1ccccc1	4.4	?	35.5µM*	14.2%	-1.3%	-0.4%
Cc1cc(C)c2oc(-c3ccc(NC(=O)c4cc(Br)ccc4Cl)cc3)nc2c1	nt	nt	20µM*	nt	1.6%	0.0%
CC(C)Oc1ccccc1C1Nc2ccccc2C(=O)N1c1ccc2c(c1)OCCO2 (configuration not stated)	3.4	nt	?	8.1%	-0.4%	1.9%
Cc1ccc(C(C)CCN2CCOc3ccc(CN4CCOCC4)cc3C2)o1 (configuration not stated)	nt	nt	nt	nt	0.6%	nt
Cc1c(C(=O)N(C)C2CCOC2)sc2ncnc(NCc3ccc4c(c3)OCO4)c12 (configuration not stated)	nt	nt	nt	nt	0.0%	nt
CN=C1C=CC(=C(c2ccc(N(C)C)cc2)c2ccc(N(C)C)cc2)C=C1	-5.7	?	nt	-1.3%	nt	nt
N#Cc1nc(-c2ccc(OCc3ccccc3Cl)cc2)oc1N1CCCCCC1	nt	nt	4.0%	nt	3.7%	nt
CC(CCc1ccccc1)NC(=O)COC(=O)c1cccc2ccccc12 (configuration not stated)	-2.1	-9.2%	25.1µM*	11.1%	0.5%	1.1%
COc1cccc(-c2ccc(O)c(CNCc3cccc(OC)c3OC)c2)n1	nt	nt	nt	nt	0.8%	nt
